Screening data deposited in PubChem by The Scripps Research Institute Molecular Screening Center.
hgDAF12 agonist = agonists of H. glycines DAF-12 nuclear receptor; HEK293 GAL4-hgDAF12 UAS-luciferase reporter, agonist luminescence; normalized to butyrate control; activation, % at 6.8 µM; actives 1.8% (n = 370,000);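 active = activation above a cutoff set at the mean of all screened compounds plus 3 SD, cut at about 10% in these data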;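 also: 0% = DMSO wells and 100% = sodium butyrate wells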
DAX1 inh-1 = inhibits human nuclear receptor DAX1 | inhibition, % at 6.75 µM | HEK293 Gal4-DAX1 luciferase reporter, luminescence | actives 0.99% (n = 340,000) | P51843;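 active = inhibition above the mean over all tested compounds plus 3 SD, cut at about 4.2% in these data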;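 also: 0% = DAX1-transfected cells with DMSO and 100% = empty-vector control cells with DMSO; inhibition shows as a rise in luminescence from relieved DAX1 repression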
Target sequence (P51843 207-470 limits assumed): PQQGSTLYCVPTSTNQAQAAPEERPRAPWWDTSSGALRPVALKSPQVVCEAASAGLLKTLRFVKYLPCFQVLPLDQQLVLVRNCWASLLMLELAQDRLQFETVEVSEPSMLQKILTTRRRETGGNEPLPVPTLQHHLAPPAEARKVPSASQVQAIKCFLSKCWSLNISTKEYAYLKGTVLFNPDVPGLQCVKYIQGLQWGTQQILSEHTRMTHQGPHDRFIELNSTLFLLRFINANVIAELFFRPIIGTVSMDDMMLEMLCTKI
hcDAF-12 act = activates DAF-12 receptor from parasite H. contortus; AID 652067; actives 1.4% (n = 370,000); activation, % at 6.8 µM; HEK293 hcDAF-12 lit1-tk-luc reporter, luminescence; 0% DMSO, 100% Δ7-dafachronic acid;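 active = activation above the mean of all tested compounds plus 3 SD, cut at about 5.5% in these data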;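 also: 100% = response to 3 µM Δ7-dafachronic acid high control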
DAX1 inh-2 = blocks DAX1 repression of SF-1 activated StAR promoter; HEK293T StAR-luciferase reporter, SF-1/DAX-1 repression relief; inhibition, % at 6.8 µM; AID 652010; actives 1.1% (n = 370,000);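 active = inhibition above the mean over all tested compounds plus 3 SD, cut at about 3.6% in these data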;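 also: 0% = DAX-1 cells with DMSO and 100% = cells lacking DAX-1 with DMSO; higher inhibition means more luminescence from relief of DAX-1 repression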
ssDAF-12 act = activates DAF-12 receptor from parasite S. stercoralis. activation, % at 6.8 µM. AID 652126. HEK293 ssDAF-12/GRIP1 lit1-tk-luc reporter, luminescence; % of 3 µM dafachronic acid response. actives 1% (n = 370,000);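 active = activation above the mean over all tested compounds plus 3 SD, cut at about 0.9% in these data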;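 also: 0% = DMSO-only wells and 100% = 3 µM delta7-dafachronic acid wells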
* marks the source's active call; other numbers are inactive results; . = not tested or not shown. An excerpt weighted towards active compounds, which were near 4.1% of everything screened.

SMILES	hgDAF12 agonist	DAX1 inh-1	hcDAF-12 act	DAX1 inh-2	ssDAF-12 act
Cc1c(Cl)c([N+](=O)[O-])nn1CC(=O)N1CCCC1	-1	1	-1	0	-1
COc1cc(NC(=O)C2CCCN2S(=O)(=O)c2cccc3cccnc23)cc(OC)c1OC (stereo not drawn)	0	4.6*	-1	0	-1
Cc1ccc2nc(NC(=O)c3ccc(N4C(=O)CCC4=O)cc3)sc2c1	5	1	5.9*	1	0
Clc1ccc(OCc2nc(-c3ccncc3)no2)c(Cl)c1	12*	2	6.1*	3	1
CSc1nnc(N2C(=O)C(O)=C(C(=O)c3ccco3)C2c2ccc(F)cc2)s1 (stereo not drawn)	8	1	4	4.2*	-1
CCCCC(=O)Nc1cc(C(=O)NCCc2ccccc2)ccc1Cl	9	1	2	4.4*	0
Cc1cc2[nH]c3c4ccccc4nc(C)c3c2cc1C	2	1	4	-1	0
CCCOc1ccc(-c2c(C(=O)N/N=C/c3ccccc3)nnn2-c2nonc2N)cc1	-1	3	0	0	2.4*
O=C(NCc1ccccc1)OCCCN1C(=O)CCC12CCCCC2	-2	.	1	0	-2
COc1ccc(C2Nc3ccccc3C(=O)N2Cc2ccc(C)o2)cc1COc1c(C)cccc1C (stereo not drawn)	0	.	1	.	-2
CC1CCc2nc(NC(=O)c3ccco3)sc2C1 (stereo not drawn)	-5	-5	0	-1	-2
N#CCC(=O)Nc1ccc(C(=O)NCCc2c[nH]c3ccccc23)cc1	0	0	3	0	0
COC(=O)CN(Cc1cn(Cc2ccccc2)nn1)S(=O)(=O)c1ccccc1Br	4	.	1	-1	-1
O=c1[nH]c2ccccc2nc1-c1ccc(Cl)cc1	6	0	5	1	0
Cc1ccc(N=Nc2ccc3ccccc3c2O)cc1	-2	4	5	0	-1
Fc1ccccc1/C=N/Nc1ncnc2nc[nH]c12	1	2	-1	3.8*	-1
O=C(CN1C(=O)C(=O)N(CCC2=CCCCC2)C1=O)Nc1ccc(F)cc1F	6	-1	2	0	-2
CNC(=O)CCC(=O)Nc1ccc(C)cc1	1	4.7*	0	-1	-2
Cc1c(Cl)cccc1NC(=S)NCc1ccco1	-2	0	-1	0	-1
N#Cc1ccc(Cn2ccc3ccc(-c4ccc5ccn(C(=O)C6CCC6)c5c4)cc32)cc1	6	.	-1	-1	-1
O=C(NCc1cccnc1)c1ccc2sc([C@@H]3O[C@H](CO)[C@H](O)[C@H](O)[C@H]3O)nc2c1	0	.	1	1	0.9*
COc1cc(OC)c(NC(=O)c2ccccc2F)cc1Cl	2	1	5	1	0
COC(=O)CC1C(=O)NCCN1C(=O)c1ccccc1 (stereo not drawn)	1	2	0	0	-1
Cc1ccc2cc(CCNC(=O)c3ccco3)c(=O)[nH]c2c1	6	1	1	2	-1
COc1ccc(NC(=S)NNC(=O)c2cccs2)cc1	3	1	-1	3	0
SMILES	hgDAF12 agonist	DAX1 inh-1	hcDAF-12 act	DAX1 inh-2	ssDAF-12 act
COc1ccccc1NS(=O)(=O)c1cccc(C(=O)NCC2(N3CCCCC3)CCCCC2)c1	0	1	0	4.0*	-1
O=C(CC1=NCCNC(c2ccccc2)C1)c1ccccc1O (stereo not drawn)	7	0	5.8*	1	0
O=C(Nc1ccc(N2CCOCC2)c(Cl)c1)c1ccco1	12*	1	5	3.7*	0
C/C(=N\Nc1ccccn1)c1cccs1	10	3	3	3.9*	0
Cc1ccc2c(CN3CCC(C)CC3)cc(=O)oc2c1	11*	2	3	2	-1
O=c1cc(N2CCc3ccccc32)[nH]c(=O)n1-c1ccc(Br)cc1	-1	-1	5.8*	1	-1
COc1cccc(C=NNC(=S)NC2CC3CCC2C3)c1O (stereo not drawn)	7	.	4	4	0
COc1ccc(C(=O)CN2C(=O)c3ccccc3C2=O)cc1	2	.	0	0	1.5*
CC(NC(=O)c1ccc(C#N)cc1)C1CC2CCC1C2 (stereo not drawn)	-1	5.4*	-1	0	-1
Cc1c(C(=O)NCc2ccco2)oc2ccccc12	2	0	3	0	-1
COC(=O)C[C@@H]1CC[C@H]2[C@@H](COc3ccc(NC(=O)c4ccc(Cl)cc4)cc3C(=O)N2C)O1	-1	.	-3	-1	-1
COc1ccc(C(=O)NCCCc2ccccc2)cc1	11*	.	2	2	0
COCCCN(C(=S)Nc1cc(C)cc(C)c1)C(C)c1ccncc1 (stereo not drawn)	-2	-1	-1	0	0.9*
COc1ccc(S(=O)(=O)n2c(C)nc3ccccc32)cc1C	12*	0	4	0	0
COC(=O)[C@]12C[C@H](CC(=O)NCc3cccs3)C(=O)N(Cc3ccc4c(c3)OCO4)C1=C[C@H](C(C)C)O[C@@H]2C1CC1	1	.	-1	-2	-1
C[C@H]1COc2cc(NCCO)ccc2S(=O)(=O)N1	2	.	1	-1	-1
CN(C)CCCN(C(=O)c1ccc(S(=O)(=O)N(C)C)cc1)c1nc2cc3c(cc2s1)OCO3	-2	2	1	-1	1.5*
CCOC(=O)CC(=O)CSc1nc2cc(C)ccc2cc1C	-1	1	6.4*	0	0
Cc1ccc(S(=O)(=O)N2CCOC2C(Cl)(Cl)Cl)cc1 (stereo not drawn)	-4	0	-2	0	1.2*
CC(C)(O)C#Cc1ccc(C(=O)NC2CCCCC2)s1	11*	1	2	1	-1
Cc1c(Cl)cccc1NC(=O)CCN1CCC(C(N)=O)CC1	2	1	1	1	-1
COC(=O)[C@H]1C[C@@]2(c3ccccc3)c3ccccc3N(S(=O)(=O)c3ccccc3)[C@H]2N1	9	.	-2	-1	-1
CSC(=S)NN=C(C)c1cccc(C)n1	2	-1	6.0*	0	1
COc1cccc(N2CCN(C(=O)c3ccc(CSc4nc5ccncc5[nH]4)cc3)CC2)c1	-5	-3	-4	-3	-1
COc1ccccc1C1CC(c2ccccc2)=NN1S(=O)(=O)c1ccccc1 (stereo not drawn)	11*	-2	3	0	1
COC(=O)C1CN(Cc2cn(Cc3ccc(OC)cc3)nn2)CCS(=O)(=O)N1Cc1ccc(Cl)cc1 (stereo not drawn)	-1	.	-4	-3	-2
CCN(CCNC(=O)[C@H]1C=C(OC)C(=O)C[C@H](c2ccccc2)[C@H]1C)C(C)=O	-3	.	-2	0	-1
Cc1nnc(NC(=O)Nc2cccc(Cl)c2)s1	11*	0	1	1	0
